From paper PMC4102417

What follows are compounds tested on murine 3T3 fibroblasts (assay: primary screen, percent viability or growth; higher = less effect of the substance).
Method: Similarly, for measuring the cytotoxicity concentration (CC50) for 3T3 fibroblast cells, cultures were incubated with drugs for 72 hours and developed using Alamar Blue (Alamar Biosciences Inc, Sacramento, CA) as previously described.

SMILES | Mammalian (3T3) cell % growth at 10 uM
Cc1c(O)c(O)cc2c1CC=C1[C@@]2(C)CC[C@@]2(C)[C@@H]3C[C@](C)(C(=O)O)CC[C@]3(C)CC[C@]12C | 0.1%
O=C1C=C2C=C[C@@H]3C[C@@]2(O1)[C@H]1CCCCN31 | 75%
C[C@@H]1CC[C@H]2[C@@H](C)C(=O)O[C@@H]3O[C@@]4(C)CC[C@@H]1[C@]32OO4 | 77.6%
COc1ccc(C[C@H]2NC[C@H](O)[C@H]2OC(C)=O)cc1 | 10.3%
CC(C)c1ccc2c(c1O)CC[C@H]1C3=C(CC[C@]21C)C(=O)OC3 | 83.1%
CC1=C(O)C(=O)C=C2C1=CC=C1[C@@]2(C)CC[C@@]2(C)[C@@H]3C[C@](C)(C(=O)O)CC[C@]3(C)CC[C@]12C | 1%
CC[C@@]1(O)C(=O)OCc2c1cc1n(c2=O)Cc2cc3ccccc3nc2-1 | 94.3%
